Experimental data published in PubChem BioAssay (EPA / NIEHS).
Calls of active or inactive are those of the source. The calls were made as follows: active = hit-call score of the fitted dose curve at least 0.9, where 1 is the maximum; inactive = score below 0.9.

What was measured:
[1] = read-out: Tissue Factor, F3 (gene 2152); assay: BSK_CASM3C_TissueFactor: BioMAP Diversity Plus: CASM3C Assay for Tissue Factor Biomarker Activity (AID 2283052); details: primary human coronary artery smooth muscle cells; actives raise or lower the signal;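 also: cell surface tissue factor protein level read by ELISA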
[2] = read-out: Interferon-gamma inducible Protein 10 (IP10), CXCL10 (gene 3627); assay: BSK_hDFCGF_IP10: BioMAP Diversity Plus: hDFCGF Assay for Interferon-gamma inducible Protein 10 (IP10) Biomarker Activity (AID 2283053); details: primary human foreskin fibroblasts; actives raise or lower the signal
How it was run: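 ELISA read-out of IP-10 (CXCL10) from primary human skin fibroblasts, 24 h after compound addition. Gain or loss of signal versus DMSO baseline, bidirectional curve fitting.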

[3] = read-out: Urokinase-type plasminogen activator receptor (uPAR), PLAUR (gene 5329); assay: BSK_CASM3C_uPAR: BioMAP Diversity Plus: CASM3C Assay for Urokinase-type plasminogen activator receptor (uPAR) Biomarker Activity (AID 2283054); details: primary human coronary artery smooth muscle cells; actives raise or lower the signal;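 also: cell-surface uPAR protein level quantified by ELISA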
[4] = read-out: Vascular cell adhesion molecule 1 (VCAM1), VCAM1 (gene 7412); assay: BSK_CASM3C_VCAM1: BioMAP Diversity Plus: CASM3C Assay for Vascular cell adhesion molecule 1 (VCAM1) Biomarker Activity (AID 2283055); details: primary human coronary artery smooth muscle cells; actives raise or lower the signal;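 also: VCAM-1 protein level quantified by ELISA on the cells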
[5] = read-out: Collagen III, COL3A1 (gene 1281); assay: BSK_hDFCGF_CollagenIII: BioMAP Diversity Plus: hDFCGF Assay for Collagen III Biomarker Activity (AID 2283056); details: primary human foreskin fibroblasts; actives raise or lower the signal
How it was run: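 ELISA readout of Collagen III in human dermal (foreskin) fibroblasts, taken 24 h post-treatment. Gain or loss relative to DMSO vehicle fitted in both directions.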

[6] = read-out: Epidermal growth factor receptor (EGFR), EGFR (gene 1956); assay: BSK_hDFCGF_EGFR: BioMAP Diversity Plus: hDFCGF Assay for Epidermal growth factor receptor (EGFR) Biomarker Activity (AID 2283057); details: primary human foreskin fibroblasts; actives raise or lower the signal
How it was run: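 ELISA readout of EGFR on human dermal fibroblasts (primary foreskin cells), 24 h post-dosing; bidirectional curve fit vs DMSO baseline, gain or loss of signal scored.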

[7] = read-out: Interleukin-8 (IL8), CXCL8 (gene 3576); assay: BSK_hDFCGF_IL8: BioMAP Diversity Plus: hDFCGF Assay for Interleukin-8 (IL8) Biomarker Activity (AID 2283058); details: primary human foreskin fibroblasts; actives raise or lower the signal
How it was run: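 IL-8 levels read by ELISA at 24 hours after dosing human skin fibroblast cultures. Parallel SRB staining assessed overt cytotoxicity, and gain or loss of signal was fitted against DMSO control.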

[8] = BSK_hDFCGF_Proliferation: Cell Proliferation Assessment in the BioMAP Diversity Plus: hDFCGF Assay (AID 2283059); details: primary human foreskin fibroblasts;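 also: curves fitted for both rise and fall of signal versus DMSO baseline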
How it was run: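 Steps: dose primary human dermal fibroblasts (foreskin); […] fix in 10% TCA; stain with 0.1% SRB; read 560 nm; fit gain or loss of signal against DMSO.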

[9] = read-out: Macrophage colony-stimulating factor (MCSF), CSF1 (gene 1435); assay: BSK_hDFCGF_MCSF: BioMAP Diversity Plus: hDFCGF Assay for Macrophage colony-stimulating factor (MCSF) Biomarker Activity (AID 2283060); details: primary human foreskin fibroblasts; actives raise or lower the signal
How it was run: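 M-CSF levels read by ELISA at 24 h post-dosing in human skin fibroblasts. Parallel cultures stained with SRB assessed cytotoxicity at the same time point; response fitted in both directions against the DMSO baseline.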

[10] = BSK_hDFCGF_SRB: Viability Assessment in the BioMAP Diversity Plus: hDFCGF Assay (AID 2283061); details: primary human foreskin fibroblasts;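 also: cells exposed to compound for 24 h before the read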
How it was run: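 Viability was read as total protein: after 10% TCA fixation, wells were stained with 0.1% sulforhodamine B and read at 560 nm. Primary human foreskin fibroblasts were dosed for 24 h, with bidirectional fitting versus DMSO.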

[11] = read-out: Monokine induced gamma interferon (MIG), CXCL9 (gene 4283); assay: BSK_hDFCGF_MIG: BioMAP Diversity Plus: hDFCGF Assay for Monokine induced gamma interferon (MIG) Biomarker Activity (AID 2283063); details: primary human foreskin fibroblasts; actives raise or lower the signal
How it was run: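 Human primary foreskin fibroblasts in the hDFCGF system, exposed to test chemical for 24 h; MIG measured by ELISA. Bidirectional curve fitting against DMSO negative control as activity baseline.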

[12] = read-out: Matrix Metallopeptidase 1 (MMP1), MMP1 (gene 4312); assay: BSK_hDFCGF_MMP1: BioMAP Diversity Plus: hDFCGF Assay for Matrix Metallopeptidase 1 (MMP1) Biomarker Activity (AID 2283064); details: primary human foreskin fibroblasts; actives raise or lower the signal
How it was run: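 MMP1 levels quantified by ELISA 24 h after dosing human dermal fibroblast cultures, with parallel SRB total-protein staining for overt cytotoxicity. Data fitted in both directions against DMSO baseline.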

[13] = read-out: Vascular cell adhesion molecule 1 (VCAM1), VCAM1 (gene 7412); assay: BSK_hDFCGF_VCAM1: BioMAP Diversity Plus: hDFCGF Assay for Vascular cell adhesion molecule 1 (VCAM1) Biomarker Activity (AID 2283065); details: primary human foreskin fibroblasts; actives raise or lower the signal
How it was run: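 ELISA readout of VCAM-1 on human dermal fibroblast primary cultures, 24 h after chemical exposure. Gain or loss of signal fitted in both directions against DMSO baseline.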

[14] = read-out: Plasminogen activator inhibitor-1 (PAI1), SERPINE1 (gene 5054); assay: BSK_hDFCGF_PAI1: BioMAP Diversity Plus: hDFCGF Assay for Plasminogen activator inhibitor-1 (PAI1) Biomarker Activity (AID 2283066); details: primary human foreskin fibroblasts; actives raise or lower the signal
How it was run: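 ELISA readout of PAI-1 from primary human skin fibroblast cultures, 24 h after compound addition. Gain or loss of signal was fitted bidirectionally against DMSO baseline.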

[15] = read-out: Intercellular Adhesion Molecule 1 (ICAM1), ICAM1 (gene 3383); assay: BSK_KF3CT_ICAM1: BioMAP Diversity Plus: KF3CT Assay for Intercellular Adhesion Molecule 1 (ICAM1) Biomarker Activity (AID 2283067); details: primary human keratinocytes with fibroblasts; actives raise or lower the signal
How it was run: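 Cell-surface ICAM-1 was measured by ELISA 24 h after dosing primary human skin keratinocytes co-cultured with fibroblasts. Parallel SRB staining tracked overt cytotoxicity. Gain or loss of signal was fitted relative to DMSO.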

[16] = read-out: Interferon-gamma inducible Protein 10 (IP10), CXCL10 (gene 3627); assay: BSK_KF3CT_IP10: BioMAP Diversity Plus: KF3CT Assay for Interferon-gamma inducible Protein 10 (IP10) Biomarker Activity (AID 2283068); details: primary human keratinocytes with fibroblasts; actives raise or lower the signal
How it was run: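 KF3CT co-culture (keratinocytes + foreskin fibroblasts), 24 h compound, IP-10 by ELISA; bidirectional fit vs DMSO baseline.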

[17] = BSK_KF3CT_SRB: Viability Assessment in the BioMAP Diversity Plus: KF3CT Assay (AID 2283069); details: primary human keratinocytes with fibroblasts;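 also: total protein by sulforhodamine B staining as a cytotoxicity measure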
How it was run: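 Cytotoxicity was gauged by SRB staining (0.1% SRB, 10% TCA fixation, 560 nm) of parallel cultures at 24 h. The cells were primary human skin keratinocytes co-cultured with fibroblasts, and activity was fitted in both directions against DMSO.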

[18] = read-out: Interleukin-1 alpha (IL1a), IL1A (gene 3552); assay: BSK_KF3CT_IL1a: BioMAP Diversity Plus: KF3CT Assay for Interleukin-1 alpha (IL1a) Biomarker Activity (AID 2283070); details: primary human keratinocytes with fibroblasts; actives raise or lower the signal
How it was run: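 IL-1a was detected by ELISA 24 h after chemical treatment of a co-culture of human skin keratinocytes and foreskin fibroblasts. Gain or loss of signal was fitted against the DMSO baseline.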

[19] = read-out: TIMP metallopeptidase inhibitor 2 (TIMP2), TIMP2 (gene 7077); assay: BSK_KF3CT_TIMP2: BioMAP Diversity Plus: KF3CT Assay for TIMP metallopeptidase inhibitor 2 (TIMP2) Biomarker Activity (AID 2283071); details: primary human keratinocytes with fibroblasts; actives raise or lower the signal
How it was run: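 ELISA readout of TIMP-2 in keratinocyte plus foreskin fibroblast co-cultures (human skin primary cells), 24 h post-dose. Gain or loss of signal fitted relative to DMSO.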

[20] = read-out: TIMP metallopeptidase inhibitor 1 (TIMP1), TIMP1 (gene 7076); assay: BSK_hDFCGF_TIMP1: BioMAP Diversity Plus: hDFCGF Assay for TIMP metallopeptidase inhibitor 1 (TIMP1) Biomarker Activity (AID 2283062); details: primary human foreskin fibroblasts; actives raise or lower the signal
How it was run: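 TIMP-1 measured by ELISA 24 h after chemical dosing of primary human skin fibroblasts, with gain or loss fitted relative to DMSO. Parallel SRB staining (560 nm) monitored overt cytotoxicity.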

Measured: outcome

CC(C)c1cccc(C(C)C)c1
not listed: [20]
inactive: all other assays above

O=C(O)c1cccnc1
not listed: [20]
inactive: all other assays above

Cc1ccc(C(C)(C)C)c(O)c1
not listed: [20]
inactive: all other assays above

c1ccc2occc2c1
not listed: [20]
inactive: all other assays above

COc1ccc(OC(F)(F)F)cc1CN[C@H]1CCCN[C@H]1c1ccccc1
not listed: [8] | [19]
inactive: all other assays above

CC(=O)OCC(COC(C)=O)OC(C)=O
not listed: [20]
inactive: all other assays above
